This passage reports growth results from PubChem BioAssay (NCI).

About 83,000 compounds went through this panel and 20% of them were active in at least one assay; those are over-represented in the sample as a whole.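 The endpoint reported here, percent growth, reads 100 for growth as untreated, 0 for no net growth and -100 for all cells dead.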 Calls of active or inactive are those of the source. Rule for the calls: active = growth percent below 10; inactive = the rest.

The test system of one assay is NCI-H522 lung. Kind of assay: NCI-60 one-dose screen, 48 h (100 = growth as untreated, 0 = no growth, -100 = all killed). The conditions noted are these: 10 µM unless noted.
On to `CC/C=C\C=C/C(=O)N/C=C/CC1Cc2cccc(O)c2C(=O)O1` (centres undefined), for which the growth was 55.2% (inactive).

Take `c1ccc2cc(C[n+]3ccn(CCCCCCCn4cc[n+](Cc5ccc6ccccc6c5)c4)c3)ccc2c1`: the growth is 5.87% (active).

On to `Nc1ccc2c3c(cccc13)-c1ccccc1-2`, for which the growth was 68.5% (inactive).

Take `Clc1ccc([C@@H]2C[C@@H]3Cc4cc(Br)c5ccccc5c4N2O3)c(Cl)c1`: the growth is 43.8% (inactive).

As to `Cc1nn(-c2ccc(Br)cc2)c2nc3c(nc12)C(=O)C(=O)c1ccccc1-3`, the growth was 98.3% (inactive).

With `COc1ccc(OC)c2c1[nH]c(=O)c1c3ccccc3cn21`, the growth is -50.4% (active).

`O=C(NCCCO)c1cc(Cl)ccc1O`: the growth was -1.53% (active).

As to `COc1ccc(C2=NN(C(C)=O)C(c3cc(OC)c(OC)c(OC)c3)C2)cc1` (centres undefined), the growth was 67.7% (inactive).

For the compound `CC(=O)O[C@H]1C(=O)[C@@]2(C)C([C@H](OC(=O)c3ccccc3)[C@]3(O)C[C@H](OC(=O)[C@H](O)[C@@H](NC(=O)c4ccccc4)c4ccccc4)C(C)=C1C3(C)C)[C@]1(OC(C)=O)CO[C@@H]1C[C@@H]2O` (some centres undefined), the growth was -25.2% (active).

For `O=C(Nc1nc(-c2ccc(Cl)cc2)cs1)c1cc(O)c(O)c(O)c1`, the growth was -34.9% (active).

In the case of `CCCCN(CCCC)CCCOC(=O)c1ccc(N)cc1`, the growth was 67% (inactive).

On to `CCCCCCCCCCC[C@@H](C[C@H]1OC(=O)[C@H]1CCCCCC)OC(=O)[C@@H](CC(C)C)NC=O`, for which the growth is 59.9% (inactive).

Regarding `O=C1Nc2ccccc2C12Nc1cc(Cl)ccc1S2` (centres undefined), the growth is 82.6% (inactive).

Regarding `CCOc1cc(C(C)(C)C)ccc1C1=N[C@H](c2ccc(Cl)cc2)[C@H](c2ccc(Cl)cc2)N1C(=O)N1CCN(CC#Cc2cccc3c2CN([C@@H]2CCC(=O)NC2=O)C3=O)CC1`, the growth was 39.3% (inactive).

As for `CN(CCOc1ccc(CC2SC(=O)NC2=O)cc1)c1ccccn1` (centres undefined), the growth was 95.9% (inactive).

As to `C[C@]12CC[C@@H]3c4ccc(O)cc4CC[C@H]3[C@@H]1CC[C@@H]2NS(=O)(=O)c1cccc(Br)c1`, the growth is 40.4% (inactive).

On to `Clc1cc(Cl)c(OCC#CI)cc1Cl`, for which the growth was 18% (inactive).

Turning to `O=C(Nc1cccc(C(F)(F)F)c1)Nc1ccc(OCc2nnc(-c3ccc(Cl)cc3)o2)c(F)c1`, the growth was 64% (inactive).

As for `CCCn1cnc2c1c(=O)n(CCCCC(C)=O)c(=O)n2C`, the growth is 113% (inactive).

On to `N=c1ccn2c(n1)O[C@@H]1[C@@H](O)[C@H](CO)O[C@@H]12`, for which the growth is 39.4% (inactive).

As to `CCCCCCCCCCCCCCCCCc1nccn1CCO`, the growth was 52.6% (inactive).

`Nc1ccc(C2=Nc3cccc4cccc(c34)S2)cc1`: the growth is 82.7% (inactive).

A further assay relates to A549/ATCC NSCLC. The description is as above. The following applies: 10 µM unless noted.
Take `Cc1ccc2c(c1)C(=O)/C(=C/c1ncc([N+](=O)[O-])n1C)O2`: the growth is 6.86% (active).

Turning to `CCCc1nn(C)c2c(=O)[nH]c(-c3cc(S(=O)(=O)N4CCN(C)CC4)ccc3OCC)nc12`, the growth is 96.2% (inactive).

For `Cc1ccc(NC(=O)Nc2ccc(-c3cccnc3)cc2N2CCC(CO)CC2)cc1`, the growth is 7.01% (active).

Take `O=C(Nc1cccc([N+](=O)[O-])c1)c1cccc(C(=O)Nc2cccc([N+](=O)[O-])c2)c1`: the growth is 59.9% (inactive).

`O=C(Nc1nc(-c2ccccc2)cs1)c1cc(O)c(O)c(O)c1`: the growth was 46.2% (inactive).

Regarding `CC(C)(C)c1ccc(C(O)CCCN2CCC(C(O)(c3ccccc3)c3ccccc3)CC2)cc1` (centres undefined), the growth was -39.8% (active).

In the case of `Cc1cc(=O)n2n1-c1ccc(Cl)cc1NC(=O)C2`, the growth was 100% (inactive).

Consider `CC(=O)NC1(C(=O)O)CCCC1`, for which the growth was 126% (inactive).

In the case of `Nc1nc(N)c([N+](=O)[O-])c(=O)[nH]1`, the growth is 97.8% (inactive).

As for `COc1ccc2nc(NC(=O)c3cc(-c4ccc(F)cc4)n4nc(-c5ccccc5)cc4n3)sc2c1`, the growth is 77.1% (inactive).

In the case of `Cc1ccc2c(c1)O/C(=C\c1ccc([N+](=O)[O-])o1)C2=O`, the growth was 55.4% (inactive).

`CCOC(=O)c1c2c(c(C)n1Cc1ccc(OC)cc1)-c1nc(N)ncc1CC2`: the growth was 110% (inactive).

For the compound `COc1cc2c(-c3nc4cc(Cl)c(F)cc4s3)cc(=O)oc2c(C)c1OC`, the growth is -53.9% (active).

With `COc1cc(C(=O)/C=C/c2cccnc2Nc2ccccc2)cc(OC)c1OC`, the growth is 2.67% (active).

Regarding `O=C(C(Br)Br)C(Br)C(Br)c1ccccc1` (centres undefined), the growth was 98.5% (inactive).

As to `CC/C=C\C=C/C(=O)N/C=C/CC1Cc2cccc(O)c2C(=O)O1` (centres undefined), the growth is 84.8% (inactive).

Consider `c1ccc2cc(C[n+]3ccn(CCCCCCCn4cc[n+](Cc5ccc6ccccc6c5)c4)c3)ccc2c1`, for which the growth was 26.7% (inactive).

In the case of `Nc1ccc2c3c(cccc13)-c1ccccc1-2`, the growth is 85.1% (inactive).

`Clc1ccc([C@@H]2C[C@@H]3Cc4cc(Br)c5ccccc5c4N2O3)c(Cl)c1`: the growth was 70.8% (inactive).

For the compound `Cc1nn(-c2ccc(Br)cc2)c2nc3c(nc12)C(=O)C(=O)c1ccccc1-3`, the growth is 100% (inactive).

`COc1ccc(OC)c2c1[nH]c(=O)c1c3ccccc3cn21`: the growth is -73.2% (active).

As to `O=C(NCCCO)c1cc(Cl)ccc1O`, the growth is 38.5% (inactive).

As for `COc1ccc(C2=NN(C(C)=O)C(c3cc(OC)c(OC)c(OC)c3)C2)cc1` (centres undefined), the growth was 108% (inactive).

Regarding `CC(=O)O[C@H]1C(=O)[C@@]2(C)C([C@H](OC(=O)c3ccccc3)[C@]3(O)C[C@H](OC(=O)[C@H](O)[C@@H](NC(=O)c4ccccc4)c4ccccc4)C(C)=C1C3(C)C)[C@]1(OC(C)=O)CO[C@@H]1C[C@@H]2O` (some centres undefined), the growth is 13.1% (inactive).

Take `O=C(Nc1nc(-c2ccc(Cl)cc2)cs1)c1cc(O)c(O)c(O)c1`: the growth is 25.2% (inactive).

Regarding `CCCCN(CCCC)CCCOC(=O)c1ccc(N)cc1`, the growth is 70.9% (inactive).

Regarding `CCCCCCCCCCC[C@@H](C[C@H]1OC(=O)[C@H]1CCCCCC)OC(=O)[C@@H](CC(C)C)NC=O`, the growth was 83.6% (inactive).

In the case of `O=C1Nc2ccccc2C12Nc1cc(Cl)ccc1S2` (centres undefined), the growth was 98.7% (inactive).

Regarding `CCOc1cc(C(C)(C)C)ccc1C1=N[C@H](c2ccc(Cl)cc2)[C@H](c2ccc(Cl)cc2)N1C(=O)N1CCN(CC#Cc2cccc3c2CN([C@@H]2CCC(=O)NC2=O)C3=O)CC1`, the growth is 24.8% (inactive).

As to `CN(CCOc1ccc(CC2SC(=O)NC2=O)cc1)c1ccccn1` (centres undefined), the growth was 99.2% (inactive).

With `C[C@]12CC[C@@H]3c4ccc(O)cc4CC[C@H]3[C@@H]1CC[C@@H]2NS(=O)(=O)c1cccc(Br)c1`, the growth was 43.2% (inactive).

Consider `Clc1cc(Cl)c(OCC#CI)cc1Cl`, for which the growth is 101% (inactive).

In the case of `O=C(Nc1cccc(C(F)(F)F)c1)Nc1ccc(OCc2nnc(-c3ccc(Cl)cc3)o2)c(F)c1`, the growth was 50% (inactive).

Regarding `CCCn1cnc2c1c(=O)n(CCCCC(C)=O)c(=O)n2C`, the growth is 95.8% (inactive).

With `N=c1ccn2c(n1)O[C@@H]1[C@@H](O)[C@H](CO)O[C@@H]12`, the growth is 22.2% (inactive).

For the compound `CCCCCCCCCCCCCCCCCc1nccn1CCO`, the growth is 64.7% (inactive).

On to `Nc1ccc(C2=Nc3cccc4cccc(c34)S2)cc1`, for which the growth is 81.5% (inactive).
